Assay outcomes from PubChem.
RAD54 branch: blocks human RAD54 Holliday junction branch migration; inhibition, % at 10.4 µM; FAM/BHQ fluorescence; Q92698; 0.14% of 360,000 active; AID 602329;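 active means mean normalized replicate activity at least 40 and at least half of replicates scoring 40 or more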;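 further: inhibitors cause a drop in the FAM fluorescence signal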
Glyco luc inh: blocks N-linked glycosylation in D54 reporter cells | D54 ERlucT glycosylation luciferase reporter, 24 h; percent of 100 nM tunicamycin response | reporter increase, % at 12.5 µM | 0.23% of 360,000 active;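 active means mean luciferase reporter signal, scaled so untreated is 0 and the glycosylation-blocking control 100, at or above a set limit in every replicate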;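 further: luciferase carries N-glycosylation sites so blocking glycosylation raises the light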
NRP1-CendR mod: alters CendR peptide binding to human NRP-1; O14786; FAM-RPARPAR peptide binding to NRP-1, fluorescence polarization; inhibition, % at 25 µM; 0.85% of 360,000 active;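 active means inhibition or corrected inhibition above about 18%, plus a signal ratio from 0.5 to 1.5, limit read from the data, passing the limit was not always enough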
miR122 inh: inhibitors of miR-122 in Huh7 cells. Huh7 miR-122 Renilla luciferase sensor, 48 h; neutral wells = 0, positive control = 100. activation (reporter increase), % at 12.5 µM. 0.3% of 340,000 active;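 active means mean replicate activation score at least 90 and every replicate individually at or above 90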;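 further: higher luciferase means less miR-122 activity so hits act as miR-122 inhibitors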
RAD52 anneal inh: inhibitors of human RAD52 DNA annealing; P43351; AID 651710; inhibition, % at 18.7 µM; recombinant RAD52 DNA annealing, FRET fluorescence; 0.46% of 360,000 active;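 active means every replicate showing at least 50% inhibition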
Target sequence (P43351 whole entry, looked up): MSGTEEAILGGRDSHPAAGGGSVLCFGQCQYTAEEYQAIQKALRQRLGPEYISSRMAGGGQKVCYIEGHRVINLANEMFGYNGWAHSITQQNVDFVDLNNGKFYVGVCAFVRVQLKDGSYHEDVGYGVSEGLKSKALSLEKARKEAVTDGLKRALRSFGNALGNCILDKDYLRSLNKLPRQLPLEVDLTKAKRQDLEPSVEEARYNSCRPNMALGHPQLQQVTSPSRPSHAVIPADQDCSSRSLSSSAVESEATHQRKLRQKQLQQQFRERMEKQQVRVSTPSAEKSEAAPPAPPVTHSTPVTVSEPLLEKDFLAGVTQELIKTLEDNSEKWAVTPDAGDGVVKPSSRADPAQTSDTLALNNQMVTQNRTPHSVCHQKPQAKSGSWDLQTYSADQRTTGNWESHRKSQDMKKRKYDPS
DNA FID counter: fluorescent intercalator displacement, NS3 helicase counter-screen; 0.17% of 290,000 active; AID 1845; DNA fluorescent intercalator displacement, fluorescence; inhibition, % at 7.9 µM; in the data active means inhibition above about 37%;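 further: higher means more ethidium bromide displaced from hairpin DNA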
A number is an active result; 0 = inactive; - = not tested or not shown; [ ] = remark or other dose. This is a sample that favours compounds with a hit; in the whole collection about 1.5% have one here.

SMILES	RAD54 branch	Glyco luc inh	NRP1-CendR mod	miR122 inh	RAD52 anneal inh	DNA FID counter
CO[C@H]1CN(C)C(=O)c2ccc(NC(C)=O)cc2OC[C@H](C)N(Cc2nccs2)C[C@@H]1C	-	-	-	-	0	-
Cc1ccc(C)c(S(=O)(=O)Nc2ccc3scnc3c2)c1	0	0	0	158.2	-	0
C[C@H]1CN([C@@H](C)CO)C(=O)c2cccc(NC(=O)c3ccc(-c4nccs4)cc3)c2O[C@H]1CN(C)Cc1ccc(C(=O)Nc2ccccc2N)cc1	0	-	-	0	0	-
COc1ccc(NS(=O)(=O)c2cccc(C(=O)NNC(=O)c3cc(C)oc3C)c2)cc1	-	0	0	-	0	0
COc1cc(Nc2c3c(nc4ccccc24)CCC3)cc(OC)c1OC	0	49	0	0	0	0
CCC(=O)N1CC2(CN(Cc3cccnc3)C2)c2c(n(C)c3cc(OC)ccc23)[C@H]1CO	-	-	-	-	0	-
O=C(Cc1ccccc1)N1C[C@H]2[C@@H](c3ccccc31)[C@@H](CO)N2C(=O)C1CCCCC1	0	-	-	200[16.7 µM]	0	-
c1ccc(-c2nc(NCCCn3ccnc3)c3ccccc3n2)cc1	-	0	0	0	0	66
O=C(Nc1ccccc1Cl)c1cccs1	0	0	25.5	0	-	0
NCCCNCCCCNCCCN	0	0	0	0	111	-
CC(=O)Nc1ccc(C2Nc3cc(C)c(C)cc3NC3=C2C(=O)CC(C)(C)C3)cc1 (configuration not stated)	0	0	0	0	0	0
COc1ccc(S(=O)(=O)NC2CCCC2)cc1NC(C)=O	0	0	0	-	0	0
CC(=O)Nc1ccc(S(=O)(=O)NCCc2ccc(S(N)(=O)=O)cc2)cc1	0	0	0	226	-	0
C[C@@H]1CN([C@@H](C)CO)C(=O)c2cccc(NC(=O)C3CCCCC3)c2O[C@@H]1CN(C)Cc1ccc(C(=O)Nc2ccccc2N)cc1	0	-	-	185[16.7 µM]	0	-
O=C(O)/C(=C\c1ccccc1)c1ccc2ccccc2c1	0	0	21	0	0	-
Cc1ccccc1-n1c(SCc2cc(=O)n3ccccc3n2)nc2[nH]ncc2c1=O	-	0	0	0	-	0
C/C=C/c1ccc([C@H]2[C@@H](CO)N(C(=O)CC)[C@@H]2CNCC2CCCC2)cc1	-	-	-	-	0	-
O=C(NCc1ccccc1)c1ccc(N2CCC3(CC2)CC(c2ccc(Cl)cc2)=NO3)c([N+](=O)[O-])c1	0	0	31	0	0	0
COc1ccc(Cl)cc1NC(=O)c1cccc(-n2cnnn2)c1	-	0	22	-	0	-
Cc1ccccc1NC(=O)c1ccc2c(c1)CCN2S(C)(=O)=O	0	0	0	0	0	0
Cc1cccc(C)c1C(O)c1ncc(-c2cccc3ccccc23)[nH]1 (configuration not stated)	0	0	0	0	0	-
Nc1cccc2nsnc12	0	0	0	0	0	0
Cc1cccc(S(=O)(=O)NC2CCCCCCC2)c1	0	0	0	159	0	0
O=C(Nc1cccc(-n2cnnn2)c1)c1cc(Cl)ccc1Cl	0	34	0	0	0	0
C[C@@H]1CCCCO[C@H](CN(C)C)[C@H](C)CN([C@@H](C)CO)C(=O)c2cc(NC(=O)NC3CCCCC3)ccc2O1	-	-	-	0	-	-
SMILES	RAD54 branch	Glyco luc inh	NRP1-CendR mod	miR122 inh	RAD52 anneal inh	DNA FID counter
Cc1nc(C(=O)N2CCC(C)(C(=O)NS(=O)(=O)C3CC3)C2)c(C)o1 (configuration not stated)	0	0	0	0	0	-
COc1ncnc2c1sc1nc(-c3ccccc3)c3c(c12)CCCC3	-	0	0	-	-	0
COc1cc(/C=C/C(=O)c2ccc3c(c2)OCO3)cc(OC)c1OC	0	0	0	-	0	-
Cc1ccccc1-c1cc2nc(NCCCN(C)C)n(C)c(=O)c2s1	0	0	0	0	0	-
CCCC(=O)Nc1ccc2c(c1)C(=O)N(C)[C@H]1CC[C@H](CC(=O)NC3CCCC3)O[C@@H]1CO2	0	-	-	0	0	-
Cc1cccc(C)c1C(O)c1ncc(-c2ccccc2F)[nH]1 (configuration not stated)	0	0	0	0	0	-
COc1ccccc1S(=O)(=O)N[C@H]1C=C[C@@H](CC(=O)N2CCOCC2)O[C@@H]1CO	0	-	-	-	0	-
NC(N)=NCCC[C@H](NC(=O)OCc1ccccc1)C(=O)O	0	0	27.1	0	0	0
COc1ccc2c3c([nH]c2c1)[C@H](CO)N(C(=O)CN(C)C)CC31CN(C(=O)c2ccncc2)C1	-	-	-	-	0	-
COC/C=C/C1=CC2=CC(=O)C(C)(OC(=O)c3cnc4ccccc4n3)C(=O)C2=CN1CC1CC1 (configuration not stated)	0	0	29.3	0	-	-
CCC(=O)N1CCC2(CC1)CN(C(=O)Cc1ccccc1)[C@H](CO)c1c2c2ccc(OC)cc2n1C	-	-	-	-	0	-
CN1CCc2cccc3c2[C@@H]1Cc1ccc(O)c(O)c1-3	0	0	26	0	-	0
Cc1ccc(CCNc2ccc3ccccc3c2)cn1	-	0	0	0	-	0
Cc1ccc(Sc2c(CO)c(-c3ccccc3)nn2C)cc1	-	28.9	0	-	0	0
COc1cc(S(=O)(=O)NC2CCCCC2)ccc1Cl	0	0	0	121	-	0
CCn1cc(C(=O)NCc2cccs2)c(=O)c2ccc(C)nc21	0	0	27.8	0	-	0
Cc1n[nH]c(=O)nc1NCc1ccco1	0	0	25	0	-	0
Cc1ccc(C(=O)COC(=O)c2cc(Cl)ccc2O)cc1[N+](=O)[O-]	0	0	45	0	0	0
O=c1c2ccccc2nc2n1C(CSc1ccc(F)cc1)CS2 (configuration not stated)	-	0	28.9	0	0	0
C[C@H]1CCCCO[C@@H](CN(C)C(=O)Nc2ccc(C(F)(F)F)cc2)[C@@H](C)CN([C@@H](C)CO)C(=O)c2cc(NC(=O)C3CCCCC3)ccc2O1	0	-	-	0	0	-
CN1CCN(C(=O)C[C@@H]2CC[C@@H]3[C@H](COC[C@H](O)CN3C(=O)c3ccccc3F)O2)CC1	0	-	-	0	0	-
CSc1cccc(CN2CCC(CO)(Cc3cccc(C(F)(F)F)c3)CC2)c1	-	0	30	-	0	0
Cc1ccccc1-c1ccc(C2[C@@H]3CN(Cc4cccnc4)C[C@H]2N3)cc1 (some centres not stated)	-	-	-	-	0	-
Cc1ccc(NC(=O)c2c3c(nc4ccccc24)CCC3)cc1	0	0	0	0	0	0
COc1ccccc1NS(=O)(=O)c1ccc(N/N=C/c2ccccc2OCC(=O)O)c([N+](=O)[O-])c1	-	0	0	0	0	0
